The source of these data is PubChem BioAssay.

Each structure is given as a SMILES string. Unmarked numbers belong to inactive results.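 Rule for the calls, unless noted: active = RAM network inhibition above 8.4% in each of two replicates, 3 SD over the compound average; inconclusive = above 8.4% inhibition in only one replicate; inactive = 8.4% inhibition or less in each replicate.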

The first experiment in a line: RAM pathway blockade in budding yeast – dse1pr::URA3 reporter, 5-FOA selection, pilot screen (AID 869;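 active = inhibition over a set limit, the all-compound mean plus 3 SD, in both replicate runs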;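 note: 0% = DMSO wells with no growth and 100% = 10 µM 1-NA-PP1 with full growth; RAM network block rescues cells from 5-FOA so hits raise OD615 growth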). The conditions noted are these: S. cerevisiae dse1pr::URA3 5-FOA growth, OD615, 2 d; at 10 µM; hits give high values; strain carries analog-sensitive mutant Cbk1 kinase.
Take `NC(=O)CCn1nc(-c2ccccc2)c2ccccc2c1=O`: the inhibition is 0.31%.

For the compound `CCC1(C)Cc2c(sc3c2c2ncnn2c2nnc(SCC(=O)NCc4ccco4)n32)CO1` (configuration not stated), the inhibition was 0.815%.

Take `Cc1cc(NS(=O)(=O)c2ccccc2)cc(Cl)c1O`: the inhibition is 1.4%.

As for `COc1ccc(CC(=O)Nc2cc(C)c3c(=O)oc4ccccc4c3n2)cc1`, the inhibition is 4.06%.

With `COCCNC(=O)c1ccc2c(=O)n(CCOC)c(=O)[nH]c2c1`, the inhibition is 0.805%.

For `CCOc1ccc(-n2c(SCC(N)=O)nc3c(c2=O)SCC3)cc1`, the inhibition was 2.31%.

In the case of `CCn1cc(C(=O)NCCCN2CC(C)CC(C)C2)c2cc(OC)c(OC)cc2c1=O` (configuration not stated), the inhibition is 1.03%.

On to `CCOC(=O)N1CCN(C(=O)c2oc3ccc(S(=O)(=O)N4CC(C)CC(C)C4)cc3c2C)CC1` (configuration not stated), for which the inhibition is 1.43%.

As for `Cc1ccc(S(=O)(=O)N2CCC(C(=O)N[C@@H](C)C(=O)NCC3CCCO3)CC2)cc1` (some centres not stated), the inhibition was 2.1%.

With `Cc1cc(S(=O)(=O)N2CCN(Cc3ccc4c(c3)OCO4)CC2)cc(C)c1N1CCCC1=O`, the inhibition is -0.21%.

As for `CC(C)CC(NC(=O)C1CCC(C)CC1)C(=O)Nc1ccccn1` (configuration not stated), the inhibition is 0.5%.

`NC(=O)C1CCN(c2nc(C3CC3)nc3c2nnn3Cc2ccccc2Cl)CC1`: the inhibition was 3.41%.

In the case of `CCOC(=O)COc1cccc2c(=O)n(CC(=O)NCc3ccc4c(c3)OCO4)ccc12`, the inhibition was 3.72%.

As to `CSC(=NCCCN1CCOCC1)NS(=O)(=O)c1cccs1`, the inhibition was 1.51%.

On to `COC(=O)CNC(=O)Cn1cnc2sc(C)c(S(=O)(=O)N3CCC(C)CC3)c2c1=O`, for which the inhibition is 1.11%.

For `Cc1cc(C)c(C)c(S(=O)(=O)Nc2ccccc2C(=O)NCCCn2ccnc2)c1C`, the inhibition is 0.75%.

With `Cc1ccc(N(CC(=O)Nc2ccc(S(=O)(=O)N3CCOCC3)cc2)S(C)(=O)=O)cc1C`, the inhibition is 0.84%.

Consider `CC1CN(C(=O)c2ccccc2C(=O)c2ncc[nH]2)CC(C)O1` (configuration not stated), for which the inhibition is 2.07%.

Turning to `Cc1cc(C)nc(NS(=O)(=O)c2ccc(NC(=O)c3cccs3)cc2)n1`, the inhibition is 0.89%.

`Cn1nnc2c(NCc3ccco3)nccc21`: the inhibition was 3.05%.

Turning to `CCOC(=O)C1CCN(C(=O)Cc2c(C(=O)O)[nH]c3ccccc23)CC1`, the inhibition is 0.02%.

For `CCOC(=O)N1CCN(C(=O)CN(c2cccc(C)c2)S(=O)(=O)c2ccccc2)CC1`, the inhibition was -0.31%.

Consider `CC(=O)Nc1c(C(=O)c2ccc(F)cc2)oc2ccccc12`, for which the inhibition is 2.3%.

As for `COc1cc(NC(=O)COc2ccc(-n3cnnn3)cc2)c(OC)cc1Cl`, the inhibition was 2.55%.

With `CC(=O)c1c(C(C)=O)c(C)n(-c2nc(-c3ccccc3)c(C)s2)c1C`, the inhibition is 1.21%.

For the compound `CCOC(=O)C1(c2csc(N)n2)COC(=O)C1` (configuration not stated), the inhibition was 2.44%.

With `COc1ccc(-c2nc(SC)n(C)c(=O)c2C#N)cc1OC`, the inhibition is 0.12%.

A short description of the next experiment: RAM signaling pathway blockade in yeast – S. cerevisiae, Pdr1DBD-CYC8 efflux-inhibited sensitized strain, primary screen (AID 1298).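 Note: 0% = DMSO untreated cells without growth and 100% = 10 µM 1-NA-PP1 full growth; higher means more yeast growth rescued from 5-FOA killing.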 The conditions noted are these: S. cerevisiae cbk1-as DSE1-URA3 strain, 5-FOA growth OD615, 2 d; at 50 µM; hits give high values.
Consider `COc1cc(NS(=O)(=O)c2ccc(NC(=O)COc3ccc(C)cc3)cc2)nc(OC)n1`, for which the RAM network inhibition was 3.5%.

As to `CC(=O)c1ccc(N2CCN(C(=O)c3ccc(NC(=O)C4CCCO4)cc3)CC2)cc1` (configuration not stated), the RAM network inhibition was 1.4%.

With `CCN(CC)S(=O)(=O)c1ccc2oc(C(=O)NCC3COc4ccccc4O3)c(C)c2c1` (configuration not stated), the RAM network inhibition was 4.96%.

For the compound `C(=N\c1nccs1)/c1c[nH]c2ccccc12`, the RAM network inhibition was 3.02%.

Turning to `COc1cc(C)c(C(C)C)cc1S(=O)(=O)n1cnc(C)c1`, the RAM network inhibition was 4.02%.

On to `CNC(=O)C1C2C=CC3(O2)C1C(=O)N(CCOC)C3C(=O)NCc1ccc(OC)cc1` (configuration not stated), for which the RAM network inhibition is 2.29%.

On to `CC1CCc2sc3nc(N4CCN(CCO)CC4)n4ncnc4c3c2C1` (configuration not stated), for which the RAM network inhibition is 5.04%.

In the case of `CCOC(=O)c1cc(NC(=O)OC)c(C)nc1C`, the RAM network inhibition is 3.38%.

Take `NC(=O)CCn1nc(-c2ccccc2)c2ccccc2c1=O`: the RAM network inhibition was 0%.

With `CCC1(C)Cc2c(sc3c2c2ncnn2c2nnc(SCC(=O)NCc4ccco4)n32)CO1` (configuration not stated), the RAM network inhibition is 1.87%.

As for `Cc1cc(NS(=O)(=O)c2ccccc2)cc(Cl)c1O`, the RAM network inhibition is 2.58%.

As for `COc1ccc(CC(=O)Nc2cc(C)c3c(=O)oc4ccccc4c3n2)cc1`, the RAM network inhibition was 7.11%.

As for `COCCNC(=O)c1ccc2c(=O)n(CCOC)c(=O)[nH]c2c1`, the RAM network inhibition was 0.78%.

On to `CCOc1ccc(-n2c(SCC(N)=O)nc3c(c2=O)SCC3)cc1`, for which the RAM network inhibition was 7.32%.

As for `CCn1cc(C(=O)NCCCN2CC(C)CC(C)C2)c2cc(OC)c(OC)cc2c1=O` (configuration not stated), the RAM network inhibition was 3.13%.

As for `CCOC(=O)N1CCN(C(=O)c2oc3ccc(S(=O)(=O)N4CC(C)CC(C)C4)cc3c2C)CC1` (configuration not stated), the RAM network inhibition was 4.64%.

`Cc1ccc(S(=O)(=O)N2CCC(C(=O)N[C@@H](C)C(=O)NCC3CCCO3)CC2)cc1` (some centres not stated): the RAM network inhibition was -0.73%.

As to `Cc1cc(S(=O)(=O)N2CCN(Cc3ccc4c(c3)OCO4)CC2)cc(C)c1N1CCCC1=O`, the RAM network inhibition was 0.73%.

In the case of `CCCn1c(CN2CCN(c3cccc(Cl)c3)CC2)nc2c1c(=O)n(C)c(=O)n2C`, the RAM network inhibition is 1.38%.

Take `CC(C)CC(NC(=O)C1CCC(C)CC1)C(=O)Nc1ccccn1` (configuration not stated): the RAM network inhibition was 3.07%.

Consider `NC(=O)C1CCN(c2nc(C3CC3)nc3c2nnn3Cc2ccccc2Cl)CC1`, for which the RAM network inhibition is 0.99%.

With `CCOC(=O)COc1cccc2c(=O)n(CC(=O)NCc3ccc4c(c3)OCO4)ccc12`, the RAM network inhibition was 6.61%.

For `CSC(=NCCCN1CCOCC1)NS(=O)(=O)c1cccs1`, the RAM network inhibition is 1.45%.

With `COC(=O)CNC(=O)Cn1cnc2sc(C)c(S(=O)(=O)N3CCC(C)CC3)c2c1=O`, the RAM network inhibition is 0.37%.

For `Cc1cc(C)c(C)c(S(=O)(=O)Nc2ccccc2C(=O)NCCCn2ccnc2)c1C`, the RAM network inhibition is 0.27%.

As for `Cc1ccc(N(CC(=O)Nc2ccc(S(=O)(=O)N3CCOCC3)cc2)S(C)(=O)=O)cc1C`, the RAM network inhibition is 2.67%.

Regarding `CC1CN(C(=O)c2ccccc2C(=O)c2ncc[nH]2)CC(C)O1` (configuration not stated), the RAM network inhibition is 2.87%.

Take `CC(=O)c1ccc(C(=O)Nc2nnc(-c3ccc(Cl)cc3)o2)cc1`: the RAM network inhibition is 2.8%.

`Cc1cc(C)nc(NS(=O)(=O)c2ccc(NC(=O)c3cccs3)cc2)n1`: the RAM network inhibition was 0.21%.

Regarding `Cn1nnc2c(NCc3ccco3)nccc21`, the RAM network inhibition is 0.93%.

`Cc1cc(NC(=O)c2ccc3c(c2)C(=O)N(C2CCCCC2)C3=O)no1`: the RAM network inhibition was 3.39%.

`CCOC(=O)C1CCN(C(=O)Cc2c(C(=O)O)[nH]c3ccccc23)CC1`: the RAM network inhibition was 3.12%.

Turning to `CCOC(=O)N1CCN(C(=O)CN(c2cccc(C)c2)S(=O)(=O)c2ccccc2)CC1`, the RAM network inhibition was 0.62%.

For the compound `CC(=O)Nc1c(C(=O)c2ccc(F)cc2)oc2ccccc12`, the RAM network inhibition is 7.49%.

`CCc1ccc(-c2nc(CSCC(=O)N3CCN(c4ncccn4)CC3)c(C)o2)cc1`: the RAM network inhibition is 7.89%.

`COc1cc(NC(=O)COc2ccc(-n3cnnn3)cc2)c(OC)cc1Cl`: the RAM network inhibition is 2.93%.

Consider `COc1ccccc1CC(=O)Nc1ccc(-c2nnc(-c3ccco3)o2)cc1`, for which the RAM network inhibition was 8.02%.

For the compound `CC(=O)c1c(C(C)=O)c(C)n(-c2nc(-c3ccccc3)c(C)s2)c1C`, the RAM network inhibition is 4.01%.

Regarding `CCOC(=O)C1(c2csc(N)n2)COC(=O)C1` (configuration not stated), the RAM network inhibition is 2.75%.

For `COc1ccc(-c2nc(SC)n(C)c(=O)c2C#N)cc1OC`, the RAM network inhibition was 9.22%.
